Results as given in PubChem BioAssay (NCI).
The panel holds about 83,000 compounds, 20% with a hit somewhere; the sample as a whole holds those more often.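 Single-concentration screen, 48 h exposure, 96-well plates. Endpoint: percent growth. Below 10 = active.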 Active and inactive are the calls of the source.

Tests used:
Assay in all cases: NCI-60 one-dose screen, 48 h (100 = growth as untreated, 0 = no growth, -100 = all killed)
Conditions in all cases: 10 µM unless noted
[1] = test system: NCI-H23 lung
[2] = test system: NCI-H226 lung
[3] = test system: NCI-H322M lung
[4] = test system: HOP-62 NSCLC
[5] = test system: NCI-H460 lung
[6] = test system: HOP-92 NSCLC
[7] = test system: NCI-H522 lung
[8] = test system: A549/ATCC NSCLC
[9] = test system: 786-0 renal
[10] = test system: COLO 205 colon
[11] = test system: DU-145 prostate
[12] = test system: K-562 leukemia
[13] = test system: MALME-3M melanoma
[14] = test system: MDA-MB-231 breast
[15] = test system: RXF 393 renal
[16] = test system: SF-268 CNS
[17] = test system: SF-295 CNS
[18] = test system: SF-539 CNS
[19] = test system: UACC-257 melanoma
[20] = test system: M14 melanoma

Measured: growth

Cc1cc2cccnc2c2ncccc12
active: [2] -2.12% | [5] 0.789% | [10] 9.8% | [19] -1.02%
inactive: [1] 18.7% | [3] 40.4% | [4] 12% | [6] 44.6% | [7] 22.1% | [8] 12.3% | [9] 18.9% | [11] 20.7% | [12] 14.3% | [13] 49.3% | [14] 44.2% | [15] 13.3% | [16] 15.9% | [17] 28.5% | [18] 13%

Cc1cc(Br)c2nsnc2c1[N+](=O)[O-]
inactive: [2] 44.4% | [3] 88.2% | [4] 55.6% | [6] 62.5% | [8] 54.4% | [9] 17.8% | [11] 18.9% | [12] 22.7% | [13] 82.4% | [14] 30% | [15] 48.2% | [16] 32.3% | [17] 33.8% | [19] 66.9%
active: [1] -6.95% | [5] 2% | [7] -40% | [10] 0.766% | [18] 9.73% | [20] 3.57%

CCN(CC)CC(O)c1cc(-c2ccc(Cl)cc2)nc2cc(Cl)ccc12 (configuration not stated)
inactive: [1] 70.8% | [2] 78.5% | [3] 79.2% | [4] 54.6% | [6] 19.3% | [8] 14.6% | [9] 46.3% | [11] 17.9% | [13] 43% | [15] 28.9% | [16] 42.1% | [17] 31.7% | [18] 18%
active: [5] -0.34% | [7] -70.4% | [10] -73% | [12] -27.2% | [14] -3.65% | [19] -59.8%

O=C(c1ccccc1)N(CCCl)C(=O)N(CCCl)C(=O)c1ccccc1
inactive: [1] 93.7% | [2] 93.7% | [3] 90.2% | [4] 91.5% | [5] 108% | [6] 62.3% | [7] 85.7% | [8] 95.7% | [9] 103% | [10] 99.9% | [11] 109% | [12] 95.5% | [13] 95.2% | [14] 82.1% | [15] 104% | [16] 102% | [17] 81.6% | [18] 94.7% | [19] 101% | [20] 101%

CCCCCCCCCCCCCCCC[N+]1(C)CCCC1c1cccnc1 (configuration not stated)
active: [6] 5.98% | [10] -21.7%
inactive: [1] 25.3% | [2] 41.4% | [3] 88.7% | [4] 53.7% | [5] 23.6% | [7] 41.2% | [8] 41.8% | [9] 52.7% | [11] 52.1% | [12] 36.3% | [13] 64.7% | [14] 30.8% | [15] 45.3% | [16] 29.6% | [17] 42.2% | [18] 33.3% | [19] 75.9% | [20] 17.9%

O=C1c2ccccc2C(=O)c2c(O)c(Cl)cc(O)c21
inactive: [1] 96.6% | [2] 104% | [3] 111% | [4] 96.2% | [5] 100% | [6] 87.7% | [7] 85.4% | [8] 108% | [9] 99.2% | [10] 101% | [11] 69.7% | [12] 57% | [13] 71.5% | [14] 95.6% | [15] 103% | [16] 94.4% | [17] 113% | [18] 99.1% | [19] 58.4%

CN(C)CCSC1=Nc2ccc(Cl)cc2C(c2ccccc2Cl)N(C)C1 (configuration not stated)
inactive: [1] 90% | [2] 52.4% | [3] 58.7% | [4] 55.9% | [5] 78.7% | [6] 51.4% | [7] 71.8% | [8] 78% | [9] 65.2% | [10] 70.4% | [11] 94.2% | [12] 47.9% | [13] 58.8% | [14] 51.1% | [15] 104% | [16] 86.3% | [17] 59.7% | [18] 58% | [19] 72.3% | [20] 60.3%

OC(c1cc(C23CC4CC(CC(C4)C2)C3)nc2c(Cl)cc(Cl)cc12)C1CCCCN1 (configuration not stated)
active: [1] -53.9% | [2] -69.4% | [3] -19.3% | [4] -88.6% | [5] -71.4% | [6] -80.7% | [7] -81% | [8] -74.6% | [9] -55% | [10] -87.2% | [11] -93.6% | [12] -67% | [13] -16.3% | [14] -62.2% | [15] -91.4% | [16] -86.9% | [18] -76.9% | [19] -69.1% | [20] -85.6%

CN1CSC(=S)N(Cc2ccccc2)C1
inactive: [1] 83.9% | [2] 104% | [3] 102% | [4] 108% | [5] 108% | [6] 69.4% | [8] 107% | [9] 100% | [10] 113% | [11] 110% | [12] 49.9% | [13] 99.3% | [14] 90.7% | [15] 83.1% | [16] 105% | [17] 106% | [19] 84.3% | [20] 92%
active: [7] -25.6%

N=C1C=C(N)C(=O)c2ccccc21
active: [1] -82.3% | [2] -63% | [3] -88.4% | [4] -94.3% | [5] -67.8% | [6] -38.8% | [7] -67% | [8] -71.7% | [9] -99.6% | [10] -93.7% | [11] -99.5% | [12] -4.96% | [13] -83.7% | [14] -12.5% | [15] -97.1% | [16] -68.4% | [18] -95.8% | [19] -77.2% | [20] -86.5%

CC(=O)Nc1ccc(C(=O)CCl)cc1
inactive: [1] 86.4% | [2] 92.6% | [3] 95.5% | [4] 94% | [5] 80.9% | [6] 62% | [8] 98.7% | [9] 16.9% | [11] 66% | [15] 83.2% | [16] 81.2% | [17] 102% | [18] 56.1% | [19] 86%
active: [7] -65.4% | [10] 3.3% | [12] 1.75% | [13] -53.9%

Cn1ccc(=Nc2ccc(NC(=O)c3ccc(N=c4ccn(C)c5ccc([N+](=O)[O-])cc45)cc3)cc2)cc1
active: [15] -0.0973%
inactive: [1] 73.8% | [2] 70% | [3] 104% | [4] 52.6% | [5] 98.5% | [6] 70.9% | [7] 52.7% | [8] 65.5% | [9] 78.8% | [10] 56.6% | [11] 47% | [12] 96% | [13] 61.9% | [14] 56.6% | [16] 37.1% | [17] 105% | [19] 86.9% | [20] 76.8%

OC(CSc1ccccc1)CN1CCN(c2ccc(Cl)cc2)CC1 (configuration not stated)
inactive: [1] 107% | [2] 91.7% | [3] 110% | [4] 98.3% | [5] 109% | [6] 63.8% | [7] 90.3% | [8] 98.4% | [9] 95.3% | [10] 107% | [11] 110% | [12] 78.3% | [14] 94.7% | [15] 95.7% | [16] 103% | [17] 94.3% | [18] 96.8% | [19] 101% | [20] 100%

CC(C)(C)CC(C)(C)c1ccc(OCCOCCSC(=N)N)cc1
inactive: [1] 30.8% | [2] 92.4% | [3] 67.9% | [4] 96.1% | [5] 23.4% | [6] 37% | [8] 68.8% | [11] 53.8% | [16] 69% | [17] 36.9% | [18] 64.3% | [19] 73%
active: [7] -3.81% | [9] -36% | [10] -80.6% | [12] 3.14% | [13] -60.8% | [15] -36.3% | [20] -67.7%

CCCCCCC1N=C(N)N=C(N)N1c1cccc(Cl)c1 (configuration not stated)
inactive: [2] 67.7% | [3] 43% | [4] 34.6% | [5] 18.4% | [6] 15% | [7] 80.2% | [8] 35.4% | [9] 21.8% | [10] 54.4% | [11] 34.3% | [12] 20.1% | [13] 40.9% | [14] 68% | [16] 19.6% | [17] 13.8% | [19] 63.9% | [20] 31.7%
active: [1] 6.77% | [18] 5.72%

Cc1cc(N/N=C/c2ccccn2)nc2ccccc12
inactive: [1] 14% | [10] 20.5% | [11] 18.2% | [14] 42%
active: [2] -1.94% | [3] 7.17% | [4] 0.2% | [5] 3.05% | [6] -2.87% | [7] -25.6% | [8] 1.82% | [9] 8.98% | [12] 9.21% | [13] 8.16% | [15] 8.96% | [16] 5.12% | [18] -37.8% | [19] -22.6% | [20] -39.7%
